Measured values as given in PubChem BioAssay (EPA / NIEHS).
Results filed as inconclusive are left out. Active and inactive are the calls of the source. How the source made its calls, unless noted: active means hit-call score of the fitted dose curve at least 0.9, where 1 is the maximum; inactive means score below 0.9.

What was measured:
[1] = UKN2_HCS_IMR90_neural_migration: University of Konstanz (UKN) Leist Lab Neural Crest Cell Migration Assay in human induced IMR90 Pluripotent Stem Cells (UKN2) (AID 2284204); conditions: actives raise or lower the signal
Summary of the method: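 High-content imaging of calcein-AM and Hoechst stained cells quantifies migration into a stopper-defined gap after 24 h compound exposure. Neural crest cells from IMR90 iPSC migrated 24 h in EGF/FGF N2-S medium before dosing; DMSO baseline.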

[2] = UKN2_HCS_IMR90_cell_viability: Viability Assessment in the University of Konstanz (UKN) Leist Lab Neural Crest Cell Migration Assay in human induced IMR90 Pluripotent Stem Cells (UKN2) (AID 2284233);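 further: cells exposed to compound for 24 h after a 24 h migration phase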
Summary of the method: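 After calcein-AM/Hoechst staining, viability is quantified by high-content fluorescence imaging, relative to DMSO, in iPSC (IMR90)-derived neural crest cells. Exposure lasts 24 h, starting after a 24 h migration period on PLO/laminin/fibronectin coating.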

[3] = CCTE_Shafer_MEA_dev_firing_rate_mean: CCTE's Neural Network Formation Assay for Mean Firing Rate, Shafer Lab (AID 2284031);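 on AC50: curve fitted for loss of firing so AC50 reflects decreased mean firing rate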
Summary of the method: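 Spike frequency (spikes/recording length, averaged over active electrodes) was recorded on days 5, 7, 9 and 12 and collapsed to AUC; rat cortical cultures received compound continuously over 12 days of network development.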

[4] = CCTE_Shafer_MEA_dev_per_burst_spike_percent: CCTE's Neural Network Formation Assay for Percent of Spikes in a Burst, Shafer Lab (AID 2284032);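 on AC50: fitted as a decrease in burst spike percentage below DMSO baseline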
Summary of the method: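 Value is trapezoidal AUC over recordings on days 5, 7, 9 and 12 of the well-mean fraction of spikes falling in single-electrode bursts; rat cortical cultures exposed continuously from plating, treatment renewed DIV 5 and 9, fitted downward against DMSO.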

[5] = CCTE_Shafer_MEA_dev_active_electrodes_number: CCTE's Neural Network Formation Assay for Number of Active Electrodes, Shafer Lab (AID 2284040; active means hit-call score of the fitted dose curve at least 0.9, where 1 is the maximum;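 on AC50: potency for loss of active electrodes versus DMSO so lower counts are hits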)
Summary of the method: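 Counts electrodes per well firing at least 5 spikes/min, recorded on days 5, 7, 9 and 12 in rat cortical cultures dosed continuously from plating (treatment refreshed DIV 5, 9). Value is the area under the curve over recordings, fitted downward relative to DMSO.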

[6] = CCTE_Shafer_MEA_dev_bursting_electrodes_number: CCTE's Neural Network Formation Assay for Number of Bursting Electrodes, Shafer Lab (AID 2284043; active means hit-call score of the fitted dose curve at least 0.9, where 1 is the maximum;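 on AC50: potency is for loss of bursting electrodes relative to DMSO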)
Summary of the method: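 Number of electrodes reaching ≥1 burst every 2 min was recorded at DIV 5, 7, 9 and 12 and collapsed as trapezoidal area under the curve. Cultures were rat cortical neurons on MEA plates, dosed continuously from plating with medium and treatment refreshed on DIV 5 and 9.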

[7] = CCTE_Shafer_MEA_dev_per_burst_interspike_interval: CCTE's Neural Network Formation Assay for Burst Interspike Interval, Shafer Lab (AID 2284044);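 on AC50: potency for a decrease of within-burst interspike interval below DMSO level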
Summary of the method: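 Primary rat cortical neurons on 48-well MEA plates, exposed from day 0 through day 12, treatment renewed at DIV 5 and 9. Within-burst interspike interval recorded days 5, 7, 9, 12, well-averaged, summarised as AUC; negative fit versus DMSO.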

[8] = CCTE_Shafer_MEA_dev_burst_duration_mean: CCTE's Neural Network Formation Assay for Mean Burst Duration, Shafer Lab (AID 2284045);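 on AC50: curve fitted for loss meaning shorter burst duration than DMSO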
Summary of the method: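 Mean single-electrode burst duration (first to last spike), averaged over bursting electrodes per well, then integrated as area-under-curve across recordings at days 5, 7, 9 and 12. Rat cortical cultures on MEAs, compound present from plating, refreshed at feeds.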

[9] = CCTE_Shafer_MEA_dev_interburst_interval_mean: CCTE's Neural Network Formation Assay for Mean Interburst Interval, Shafer Lab (AID 2284046);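 further: well-mean interburst interval of bursting electrodes as AUC over four recording days; curve fitted for decrease in interburst interval relative to DMSO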
Summary of the method: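 Developing rat cortical networks on 48-well MEAs receive compound from the day of plating. Burst intervals from each active electrode are averaged per well, and AUC over the recording days is fitted in the negative direction against DMSO.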

[10] = CCTE_Shafer_MEA_dev_inter_network_spike_interval_mean: CCTE's Neural Network Formation Assay for Mean Inter-network Spike Interval, Shafer Lab (AID 2284047);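 on AC50: potency for a decrease in mean inter-network spike interval below DMSO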
Summary of the method: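 Rat cortical cultures, 1.5 x 10^5 cells/well on 48-well MEA plates; continuous exposure days 0–12, medium and compound refreshed DIV 5, 9. Mean time between consecutive network-spike peaks; AUC across DIV 5/7/9/12; DMSO baseline, negative fitting direction.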

[11] = CCTE_Shafer_MEA_dev_network_spike_number: CCTE's Neural Network Formation Assay for Number of Network Spikes, Shafer Lab (AID 2284048);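 further: synchronized bursts across electrodes counted on days 5 7 9 12 and integrated as AUC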;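 on AC50: fit as a loss of signal meaning fewer network spikes than DMSO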
Summary of the method: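 Number of network spikes (coordinated firing across electrodes) recorded on days 5, 7, 9 and 12 and summarised as area under the curve. Rat cortical cultures on MEA, continuous compound exposure with full medium/treatment exchange at DIV 5 and 9.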

[12] = CCTE_Shafer_MEA_dev_network_spike_peak: CCTE's Neural Network Formation Assay for Mean Number of Electrodes in Network Spike, Shafer Lab (AID 2284049);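 further: fitted for loss of signal meaning fewer electrodes in network spikes than DMSO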
Summary of the method: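 Rat cortical primary culture, 1.5 x 10^5 cells/well, 48-well MEA (16 electrodes/well). Dosing day 0 through DIV 12, full media/compound exchange DIV 5, 9. AxIS adaptive spike detection; AUC over days 5/7/9/12; loss-of-signal vs DMSO.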

[13] = CCTE_Shafer_MEA_dev_spike_duration_mean: CCTE's Neural Network Formation Assay for Mean Spike Duration, Shafer Lab (AID 2284051);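 further: mean network spike duration pooled as area under curve over DIV 5 to 12 recordings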;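 on AC50: potency for a decrease in mean network spike duration versus DMSO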
Summary of the method: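 Readout is the average length of network spikes, clustered firing across electrodes, summed over DIV 5, 7, 9 and 12 as area under the curve. Neurons from rat cortex developed networks on MEA plates under continuous 12-day exposure.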

[14] = CCTE_Shafer_MEA_dev_network_spike_duration_std: CCTE's Neural Network Formation Assay for Standard Deviation of Network Spike Duration, Shafer Lab (AID 2284052);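 further: hits are decreases in network spike duration SD versus DMSO vehicle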
Summary of the method: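 Read-out is the trapezoidal area-under-the-curve across recordings made on days 5, 7, 9 and 12, fitted in the negative direction against DMSO baseline. Neurons were primary rat cortical cells treated from day 0, with treatment renewed at each feed.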

[15] = CCTE_Shafer_MEA_dev_per_network_spike_spike_number_mean: CCTE's Neural Network Formation Assay for Mean Number of Spikes in a Network Spike, Shafer Lab (AID 2284053);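 on AC50: fitted as decrease in spikes per network spike relative to DMSO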
Summary of the method: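 Continuous twelve-day exposure of developing rat cortical networks grown over 16 microelectrodes per well; spontaneous firing is captured at four time points, and the per-network-spike spike number is integrated over development by trapezoidal AUC.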

[16] = CCTE_Shafer_MEA_dev_per_network_spike_spike_percent: CCTE's Neural Network Formation Assay for Percent of Spikes in a Network Spike, Shafer Lab (AID 2284054)
Summary of the method: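 Metric: fraction of spikes falling in a 0.05 s window at network-spike peaks. Recordings were made on days 5, 7, 9 and 12 and collapsed by trapezoidal AUC. Cultures were rat cortical neurons on MEA plates, dosed continuously from plating, re-dosed at media changes.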

[17] = CCTE_Shafer_MEA_dev_AB: CCTE's Alamar Blue Assay for Cytotoxicity in the Neural Network Formation Assay, Shafer Lab (AID 2284083; active means hit-call score of the fitted dose curve at least 0.9, where 1 is the maximum;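 further: resazurin reduction fluorescence as viability of cultured neurons; twelve days of exposure from plating with re-dosing on DIV 5 and 9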)
Summary of the method: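 Fluorescent resazurin reduction serves as the viability read-out, with DMSO as negative control and baseline. Cells were primary rat cortical neurons grown on MEA plates and dosed from day 0 to day 12, treatment renewed on DIV 5 and 9.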

[18] = CCTE_Shafer_MEA_dev_mutual_information_norm: CCTE's Neural Network Formation Assay for Mutual Information Normalization, Shafer Lab (AID 2284091);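 on AC50: mutual information between electrodes summarised as area under curve across four recording days; potency is for a decrease in mutual information relative to DMSO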
Summary of the method: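 Shared information across electrodes, tracked on days 5, 7, 9 and 12 of network development and collapsed as trapezoidal area under the curve. Rat cortical cultures were treated continuously from plating, with treatment renewed at feeds on DIV 5 and 9; DMSO baseline, negative-direction fit.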

[19] = CCTE_Shafer_MEA_dev_correlation_coefficient_mean: CCTE's Neural Network Formation Assay for Mean Correlation Coefficient, Shafer Lab (AID 2284093);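 on AC50: well mean pairwise spike train correlation integrated as AUC over recording days 5 to 12; potency fitted for loss of correlation relative to DMSO vehicle wells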
Summary of the method: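 Read-out: well-mean correlation coefficient of spike trains between electrode pairs, collapsed over four recording days as trapezoidal area-under-the-curve. Developing rat cortical neuron networks grown on MEAs received test chemical continuously from plating.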

Measured: AC50

O=C1N[C@@H]2C(=C[C@H](O)[C@@H](O)[C@H]2O)c2cc3c(c(O)c21)OCO3
active: [1] 0.047 µM | [2] 0.218 µM

CN1CC=C(c2ccccc2)CC1
inactive: [1] | [2]

[CH3][Sn]([CH3])([CH3])[Cl]
active: [1] 7.88 µM | [2] 4.51 µM

O.O.O.O.O.[Cd+2].[Cd+2].[Cl-].[Cl-].[Cl-].[Cl-]
active: [3] 0.227 µM | [4] 0.316 µM | [5] 0.362 µM | [6] 0.3 µM | [7] 0.812 µM | [8] 0.375 µM | [9] 0.863 µM | [10] 0.0384 µM | [11] 0.117 µM | [12] 0.372 µM | [13] 0.295 µM | [14] 0.181 µM | [15] 0.226 µM | [16] 0.228 µM | [17] 0.458 µM | [18] 0.135 µM | [19] 0.246 µM

[CH3][Sn]([CH3])[CH3]
active: [3] 0.571 µM | [4] 1.62 µM | [5] 0.212 µM | [6] 0.245 µM | [7] 2.33 µM | [8] 0.992 µM | [9] 2.36 µM | [11] 0.0944 µM | [12] 0.224 µM | [13] 0.151 µM | [14] 0.0773 µM | [15] 0.222 µM | [16] 0.221 µM | [17] 1.58 µM | [18] 0.221 µM | [19] 0.222 µM
inactive: [10]

CCOP(=S)(OCC)SCS(=O)C(C)(C)C (stereo not drawn)
active: [12] 0.555 µM
inactive: [3] | [4] | [5] | [6] | [7] | [8] | [9] | [10] | [11] | [13] | [14] | [15] | [16] | [18] | [19] | [1] | [2]

CC1(C)C(C=C(Cl)Cl)[C@H]1C(=O)O[C@H](C#N)c1cccc(Oc2ccccc2)c1 (stereo partly drawn)
inactive: [1] | [2]

O=[As](O)(O)O
inactive: [1]
active: [2] 104 µM

Clc1cc(Cl)c(-c2cc(Cl)c(Cl)c(Cl)c2Cl)cc1Cl
active: [1] 5.57 µM | [2] 13.3 µM

CCOP(=O)(OCC)OC(Cl)C(Cl)(Cl)Cl (stereo not drawn)
inactive: [10] | [1] | [2]
active: [3] 1.64 µM | [4] 1.32 µM | [5] 2.52 µM | [6] 1.1 µM | [7] 3.48 µM | [8] 1.22 µM | [9] 3.57 µM | [11] 0.833 µM | [12] 2.29 µM | [13] 1.39 µM | [14] 0.602 µM | [15] 1.92 µM | [16] 2.25 µM | [17] 2.24 µM | [18] 0.797 µM | [19] 1.13 µM

O=[As]O
inactive: [10]
active: [3] 2.14 µM | [4] 1.4 µM | [5] 1.41 µM | [6] 1.23 µM | [7] 2.43 µM | [8] 2.5 µM | [9] 1.69 µM | [11] 1.28 µM | [12] 1.67 µM | [13] 1.14 µM | [14] 1.08 µM | [15] 1.14 µM | [16] 1.14 µM | [17] 1.82 µM | [18] 1.15 µM | [19] 0.996 µM

CC1(C)[C@H](C=C(Cl)Cl)[C@H]1C(=O)OCc1c(F)c(F)cc(F)c1F
inactive: [10] | [14] | [1] | [2]
active: [3] 23.4 µM | [4] 23.1 µM | [5] 23 µM | [6] 23.3 µM | [7] 13.7 µM | [8] 9.92 µM | [9] 13.9 µM | [11] 23.3 µM | [12] 16.7 µM | [13] 22.8 µM | [15] 13.1 µM | [16] 12.8 µM | [18] 13.4 µM | [19] 10.7 µM
